Data on 40 sequences can be found in the OligoGym collection.
Also: reference of the scale not given here.

In the first experiment the target is AP1S1. Put plainly: pooled miR-30 sensor sort-seq; sequence = guide strand. The conditions noted are these: shRNA.
Consider TTATAGACAACTTTGAGGTCCC, for which the sensor-assay potency score (higher = more potent) was determined as 0.854.
Still for that read-out and setting: in the case of TTTGCAGCCGCAGTTTTCCCTG it was -0.931; in that of ATCTCTTATAGACAACTTTGAG, -0.956; in that of TTTGTCTAAGAGCTCCACGTAT, -0.832.
On the same count and under the same terms, the value for TTTGAGGTCCCTCCACTCCAGG was -1.48.

The target in the next experiment is AP2B1. The description is as above. The note with it: shRNA.
The sequence TTGTTTTGCAACTTGCTGGAAA showed a sensor-assay potency score (higher = more potent) of -0.458.
Still for that read-out and setting: in the case of AATAGTATAAACATTGTTGTTT it was -0.183; in that of TAACAATTCTAGAAACTTCATT, -0.559.
On the same count and under the same terms, the value for TAGAAGATCACCTTGAGAGGGG was 0.529; that for TTTCAGTTCTGCCAGAACCTGA was -0.77.
Still for that read-out and setting: the value for TAAATGACATTCCTTAATCTGA was -0.695; that for TCGAACAAAGTCAACATCCACC was -0.757.
Consider TAGAGAATCCAGAAATCCCTGA, for which the sensor-assay potency score (higher = more potent) was 0.164.
On the same count and under the same terms, in the case of TTCAGATCAAGTAAGTTGCTGT it was 1.15; in that of TTCTGTAATTTTGTCTACCCGG, -1.02.
On the same count and under the same terms, the value for TAATCTGAAACTGAAGTTCATT was -0.631.
Same read-out and setting: the value for TTGTTTTTCACAGCCACCTGGA was -0.558; that for TAGTTCCAGATTGTCAGTCTGC was -0.496.
The sequence TTTAGTTCAAATATTTCTCCTT had a sensor-assay potency score (higher = more potent) of 0.5.
The same measure, in the same setting: in the case of TTAGTTCAAATATTTCTCCTTT it was 0.546; in that of AAAGAGAGAACTAACATCCTTC, 0.773.
TTGTTGTTTTGCAACTTGCTGG had a sensor-assay potency score (higher = more potent) of -0.34.
On the same count and under the same terms, in the case of TTCATCGTGAAAACCCTCCAGG it was -0.0807.
Sequence TTTCTAGTAACTCATCTGCATT showed a sensor-assay potency score (higher = more potent) of -1.34.
Sequence TATTGTAGTAGTCAGAATCCTT showed a sensor-assay potency score (higher = more potent) of 0.0218.
On the same count and under the same terms, in the case of TTTCATTGTTGAGTTCAGCTTT it was 0.578.
Same read-out and setting: the value for TCATCCTTCAAGCACTTGCGGA was -1.05.
On the same count and under the same terms, the value for TAGCATATTCTTTCAGTTCTGC was 0.583; that for TTCATTAGGACTTTTACCGCTG was 0.615.

Another experiment has as its target AP3B1. The description is as above. The conditions noted are these: shRNA.
The sequence TTTGAATTGACATAGTTGCTAT returned a sensor-assay potency score (higher = more potent) of -0.399.
Sequence TTCTTTATAACAACCACACTTT registered a sensor-assay potency score (higher = more potent) of 0.0495.
On the same count and under the same terms, the value for TACTTCTACATTTCGAACTGAT was 0.236; that for TTGCTTTAGATCTTCATTCTTC was 0.267.
Still for that read-out and setting: in the case of TACATTCGGAACAATAAGCTGC it was 0.383; in that of TAAACATATACCAACTTCTTGA, -0.605; in that of TAGATCTTCATTCTTCTTCAAA, -0.874.
The sequence TAGAAGTGAAACATCTTTGGTA showed a sensor-assay potency score (higher = more potent) of 0.763.
On the same count and under the same terms, in the case of TTATGAATCAGATCTATTCTGT it was 0.754.
TAAACCTTCAAGATCAGCCATC came in with a sensor-assay potency score (higher = more potent) of -0.757.
Same read-out and setting: the value for TTCTTCAGCATATCGAACCAGG was -0.815.
